Experimental findings from PubChem BioAssay are described below.

Calls of active or inactive are those of the source.

Assay [1] has as its system PRMT1 (protein arginine N-methyltransferase 1). Put plainly: small molecules binding arginine methyltransferase PRMT1 – biochemical, small-molecule microarray, 635 nm fluorescence, primary screen (AID 1088).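 Note: binding of Prmt1 protein to compounds spotted on small-molecule microarray slides.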 Conditions: higher = more signal.
Assay [2] can be described thus: growth effects on S. cerevisiae YJM789 – YJM789 clinical isolate, OD600, 24 h, basal, primary screen (AID 1089).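 Note: growth of clinical yeast isolate S. cerevisiae YJM 789 seeded 1000 cells per well; test concentration not given here.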 Conditions: higher = more signal, called active from +8 up or from −8 down.
Assay [3] is described as follows: S. pombe growth modifiers, basal conditions – strain 972, OD600, 24 h, no modulator, primary screen (AID 1090).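 Note: basal condition with compound alone and no growth modifier present; test concentration not given here.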 The settings on record: S. pombe 972 growth, higher = more signal, called active from +8 up or from −8 down.
Assay [4] can be described thus: budding yeast growth modifiers under rapamycin – strain BY4716, OD600, 96 h, primary screen (AID 1091). Note: test concentration not given here. Conditions: S. cerevisiae BY4716 + rapamycin, higher = more signal, called active from +8 up or from −8 down.
In assay [5] the target is Torsin-1A-interacting protein 2 (Homo sapiens) (UniProt Q8NFQ8). Put plainly: small molecules binding lysate-expressed LULL1 – cell lysate, human LULL1 lysate, 635/667 nm fluorescence, primary screen (AID 1092).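 Note: probe is lysate of COS7 cells overexpressing human LULL1; score merges per-feature 667 nm fluorescence with signal-to-noise.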 Conditions: small-molecule microarray, hLULL1 lysate binding, 635 nm fluorescence; higher = more signal.
Assay [6] is described as follows: optical density change of DRC41 E. coli – strain DRC41, OD650, 24 h, E. coli filamentation project, primary screen (AID 1093).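 Note: MC1000 strain lacking acrAB efflux and sulA so SOS filamentation is blocked; test concentration not given here.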 The settings on record: E. coli DRC41 growth, higher = more signal, called active from +8 up or from −8 down.
The nature of assay [7]: probe aLefty2 binding to arrayed compounds – biochemical, biotinylated probe, 635/667 nm fluorescence, primary screen (AID 1094).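 Note: score merges spot fluorescence near 667 nm with spot signal-to-noise ratio.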 The settings on record: small-molecule microarray, higher = more signal.
The subject of assay [8] is Noggin (protein binding on small-molecule microarray). Nature of the assay: small molecules binding Noggin protein – biochemical, 635/667 nm fluorescence, primary screen (AID 1095).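 Note: score merges 667 nm feature fluorescence with signal to noise over triplicate slides.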 Conditions: 635 nm fluorescence, higher = more signal.
For assay [9], the target named is Neurogenic locus notch homolog protein 3 (Homo sapiens) (UniProt Q9UM47). Put plainly: small molecules binding NOTCH3 protein – biochemical, 635/667 nm fluorescence, primary screen (AID 1096). Conditions: small-molecule microarray, 635 nm fluorescence, higher = more signal.
Assay [10] in a line: probe aEGFR binding to arrayed compounds – biochemical, biotinylated probe, 635/667 nm fluorescence, primary screen (AID 1097).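 Note: probe is a biotinylated anti-EGFR antibody binding compounds printed on slides; score combines fluorescence near 667 nm and signal to noise of each spot.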 The settings on record: small-molecule microarray, higher = more signal.
Assay [11] deals with Plasmodium falciparum Sir2 (PF13_0152, Sir2A). Nature of the assay: Plasmodium falciparum Sir2A binding compounds – biochemical, small-molecule microarray, 635 nm fluorescence, primary screen (AID 1098).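 Note: score merges spot fluorescence intensity with its signal-to-noise ratio.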 The settings on record: fluorescence 635 nm, higher = more signal.
The nature of assay [12]: probe aDKK1 binding to arrayed compounds – biochemical, biotinylated probe, 635/667 nm fluorescence, primary screen (AID 1099).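 Note: score merges 667nm spot fluorescence with signal to noise across triplicate slides; reference of the scale not given here.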 Conditions: small-molecule microarray, higher = more signal.
Assay [13] is described as follows: probe aCHRDL2 binding to arrayed compounds – biochemical, biotinylated probe, 635/667 nm fluorescence, primary screen (AID 1100). Conditions: small-molecule microarray, higher = more signal.
Assay [14] in a line: change in splice reporter luminescence, either direction, cell-based, HEK293, spliceosome inhibition project, primary screen (AID 1101).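 Note: HEK293 cells carrying a splicing-competent luciferase reporter gene; test concentration not given here.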 Conditions: HEK293 splicing luciferase reporter, 24 h, higher = more signal, called active from +8 up or from −8 down. On the technique in general: A reporter such as luciferase makes a cellular process visible.
For assay [15], the target named is Fibroblast growth factor 10 (Homo sapiens) (UniProt O15520). Nature of the assay: compounds binding fibroblast growth factor 10 – biochemical, small-molecule microarray, 635 nm fluorescence, primary screen (AID 1102). The settings on record: FGF10 binding, fluorescence 635 nm, higher = more signal.
The test system of assay [16] is glycogen synthase kinase-3 (GSK3A per assay name; protocol says GSK3B). Nature of the assay: compounds binding glycogen synthase kinase-3 – biochemical, small-molecule microarray, 635 nm fluorescence, GSK3A, primary screen (AID 1103). Note: the record names both GSK3A and GSK3B. The settings on record: fluorescence 635 nm, higher = more signal.
Assay [17] concerns the target Epidermal growth factor receptor (Homo sapiens) (UniProt P00533). Put plainly: compounds binding epidermal growth factor receptor – biochemical, small-molecule microarray, 635 nm fluorescence, primary screen (AID 1104).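 Note: score merges 667 nm emission intensity with spot signal to noise over triplicate slides.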 The settings on record: EGFR binding, higher = more signal.
The target in assay [18] is Follistatin-related protein 3 (Homo sapiens) (UniProt O95633). Put plainly: compounds binding follistatin-related protein 3 – biochemical, small-molecule microarray, 635 nm fluorescence, primary screen (AID 1105).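 Note: score merges emission near 667 nm and signal to noise per printed spot across three slides.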 Conditions: FSTL3 binding, higher = more signal.
Assay [19] addresses Dickkopf-related protein 1 (Homo sapiens) (UniProt O94907). Nature of the assay: small molecules binding DKK1 protein – biochemical, small-molecule microarray, 635 nm fluorescence scan, primary screen (AID 1106).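 Note: score merges emission near 667 nm with signal to noise over three replicate slides.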 The settings on record: higher = more signal.
Assay [20] has as its system Inhibin beta A chain (activin A). Nature of the assay: small molecules binding activin A – biochemical, small-molecule microarray, 635 nm fluorescence scan, primary screen (AID 1107).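 Note: mouse activin A protein probed at 4.33 µg/mL on printed slides; score merges bound-protein fluorescence near 667 nm with spot signal-to-noise.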 The settings on record: INHBA, higher = more signal.

Sequence of Neurogenic locus notch homolog protein 3 (Homo sapiens) (Q9UM47 whole entry, looked up): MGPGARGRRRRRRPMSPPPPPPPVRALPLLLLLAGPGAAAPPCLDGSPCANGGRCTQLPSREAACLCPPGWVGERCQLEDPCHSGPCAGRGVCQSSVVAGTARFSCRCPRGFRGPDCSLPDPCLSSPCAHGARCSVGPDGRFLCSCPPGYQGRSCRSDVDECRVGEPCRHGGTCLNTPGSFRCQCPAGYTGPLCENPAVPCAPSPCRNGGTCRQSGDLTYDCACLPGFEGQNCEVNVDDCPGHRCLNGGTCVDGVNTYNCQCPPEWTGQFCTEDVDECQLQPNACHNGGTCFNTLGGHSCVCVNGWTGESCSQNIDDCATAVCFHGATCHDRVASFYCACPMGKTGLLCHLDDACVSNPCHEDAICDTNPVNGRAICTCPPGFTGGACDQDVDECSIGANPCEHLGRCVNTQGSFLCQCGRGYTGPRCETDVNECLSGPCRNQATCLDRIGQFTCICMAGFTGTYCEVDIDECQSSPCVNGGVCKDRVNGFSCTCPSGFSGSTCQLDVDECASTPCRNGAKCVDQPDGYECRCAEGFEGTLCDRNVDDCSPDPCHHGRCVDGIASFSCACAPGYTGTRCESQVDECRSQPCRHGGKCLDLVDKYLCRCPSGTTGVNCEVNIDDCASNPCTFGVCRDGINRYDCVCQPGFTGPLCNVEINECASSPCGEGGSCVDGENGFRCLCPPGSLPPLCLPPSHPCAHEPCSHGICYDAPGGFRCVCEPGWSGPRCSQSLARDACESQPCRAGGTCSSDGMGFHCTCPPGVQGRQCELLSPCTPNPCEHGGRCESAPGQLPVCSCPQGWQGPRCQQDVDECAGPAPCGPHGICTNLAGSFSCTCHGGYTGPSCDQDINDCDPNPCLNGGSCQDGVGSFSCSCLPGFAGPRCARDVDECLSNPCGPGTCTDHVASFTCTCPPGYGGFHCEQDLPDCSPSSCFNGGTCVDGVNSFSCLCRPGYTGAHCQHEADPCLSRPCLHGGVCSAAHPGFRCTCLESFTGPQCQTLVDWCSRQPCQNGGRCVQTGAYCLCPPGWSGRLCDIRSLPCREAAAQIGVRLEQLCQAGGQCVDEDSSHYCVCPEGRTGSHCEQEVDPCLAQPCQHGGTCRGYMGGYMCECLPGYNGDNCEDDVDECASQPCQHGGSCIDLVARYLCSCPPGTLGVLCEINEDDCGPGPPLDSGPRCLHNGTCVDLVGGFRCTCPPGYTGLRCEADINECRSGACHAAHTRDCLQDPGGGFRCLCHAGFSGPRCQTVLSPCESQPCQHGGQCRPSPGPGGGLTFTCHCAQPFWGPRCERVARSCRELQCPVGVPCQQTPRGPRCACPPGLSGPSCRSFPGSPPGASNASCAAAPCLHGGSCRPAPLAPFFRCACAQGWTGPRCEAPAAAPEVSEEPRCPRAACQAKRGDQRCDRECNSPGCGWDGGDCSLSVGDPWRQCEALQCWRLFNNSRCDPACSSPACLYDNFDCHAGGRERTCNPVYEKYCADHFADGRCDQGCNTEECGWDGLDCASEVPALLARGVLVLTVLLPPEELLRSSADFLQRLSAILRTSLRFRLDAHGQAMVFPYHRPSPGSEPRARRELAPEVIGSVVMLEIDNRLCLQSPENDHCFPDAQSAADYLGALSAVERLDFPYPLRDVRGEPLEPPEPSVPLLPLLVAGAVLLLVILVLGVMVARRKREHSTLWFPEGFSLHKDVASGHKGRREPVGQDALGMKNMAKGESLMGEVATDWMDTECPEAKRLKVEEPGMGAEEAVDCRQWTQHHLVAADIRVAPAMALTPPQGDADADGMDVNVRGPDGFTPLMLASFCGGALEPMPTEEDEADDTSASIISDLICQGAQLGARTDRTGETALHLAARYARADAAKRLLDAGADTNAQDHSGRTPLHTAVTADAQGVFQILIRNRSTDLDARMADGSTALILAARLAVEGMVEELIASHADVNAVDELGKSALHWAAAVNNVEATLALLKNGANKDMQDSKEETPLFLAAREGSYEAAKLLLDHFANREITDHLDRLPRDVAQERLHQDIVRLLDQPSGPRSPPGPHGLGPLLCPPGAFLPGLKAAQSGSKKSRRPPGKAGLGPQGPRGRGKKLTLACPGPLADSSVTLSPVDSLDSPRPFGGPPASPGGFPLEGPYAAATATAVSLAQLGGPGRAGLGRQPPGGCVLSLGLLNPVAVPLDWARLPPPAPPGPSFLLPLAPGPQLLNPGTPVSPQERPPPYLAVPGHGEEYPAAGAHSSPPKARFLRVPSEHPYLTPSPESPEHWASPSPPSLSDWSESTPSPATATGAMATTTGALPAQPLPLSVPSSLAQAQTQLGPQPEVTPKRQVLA
Sequence of Dickkopf-related protein 1 (Homo sapiens) (O94907 whole entry, looked up): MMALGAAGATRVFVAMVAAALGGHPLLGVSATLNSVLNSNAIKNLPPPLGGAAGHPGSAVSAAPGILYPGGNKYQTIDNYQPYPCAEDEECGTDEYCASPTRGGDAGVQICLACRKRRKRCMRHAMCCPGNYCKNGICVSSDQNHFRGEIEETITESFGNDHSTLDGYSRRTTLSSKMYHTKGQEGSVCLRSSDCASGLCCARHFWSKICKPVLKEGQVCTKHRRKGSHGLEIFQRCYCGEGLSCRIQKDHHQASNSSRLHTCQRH
Sequence of Torsin-1A-interacting protein 2 (Homo sapiens) (Q8NFQ8 whole entry, looked up): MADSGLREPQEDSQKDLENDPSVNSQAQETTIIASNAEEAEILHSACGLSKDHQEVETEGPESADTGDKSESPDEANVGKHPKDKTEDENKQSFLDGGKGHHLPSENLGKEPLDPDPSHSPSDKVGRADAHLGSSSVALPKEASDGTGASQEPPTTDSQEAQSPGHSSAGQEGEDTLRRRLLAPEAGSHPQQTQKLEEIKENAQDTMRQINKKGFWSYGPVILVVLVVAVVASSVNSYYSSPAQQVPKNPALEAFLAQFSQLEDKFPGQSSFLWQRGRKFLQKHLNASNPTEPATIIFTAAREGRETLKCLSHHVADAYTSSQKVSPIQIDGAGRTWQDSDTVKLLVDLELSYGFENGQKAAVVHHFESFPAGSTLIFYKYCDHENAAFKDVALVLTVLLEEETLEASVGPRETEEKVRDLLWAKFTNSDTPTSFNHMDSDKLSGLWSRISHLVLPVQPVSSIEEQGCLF
Sequence of Fibroblast growth factor 10 (Homo sapiens) (O15520 whole entry, looked up): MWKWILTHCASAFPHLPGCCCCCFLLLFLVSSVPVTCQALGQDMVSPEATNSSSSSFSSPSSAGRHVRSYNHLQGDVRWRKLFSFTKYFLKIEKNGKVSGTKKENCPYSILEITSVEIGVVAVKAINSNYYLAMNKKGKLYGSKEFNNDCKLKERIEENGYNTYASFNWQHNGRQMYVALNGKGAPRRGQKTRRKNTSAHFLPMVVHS
Sequence of Follistatin-related protein 3 (Homo sapiens) (O95633 whole entry, looked up): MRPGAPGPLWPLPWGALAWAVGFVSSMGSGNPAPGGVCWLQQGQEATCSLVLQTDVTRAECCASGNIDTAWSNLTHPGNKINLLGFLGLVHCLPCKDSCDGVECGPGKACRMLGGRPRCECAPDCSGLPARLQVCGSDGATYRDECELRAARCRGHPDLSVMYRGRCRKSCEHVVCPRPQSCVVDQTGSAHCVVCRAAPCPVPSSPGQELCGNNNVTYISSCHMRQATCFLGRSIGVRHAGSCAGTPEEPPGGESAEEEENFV
Sequence of Epidermal growth factor receptor (Homo sapiens) (P00533 whole entry, looked up): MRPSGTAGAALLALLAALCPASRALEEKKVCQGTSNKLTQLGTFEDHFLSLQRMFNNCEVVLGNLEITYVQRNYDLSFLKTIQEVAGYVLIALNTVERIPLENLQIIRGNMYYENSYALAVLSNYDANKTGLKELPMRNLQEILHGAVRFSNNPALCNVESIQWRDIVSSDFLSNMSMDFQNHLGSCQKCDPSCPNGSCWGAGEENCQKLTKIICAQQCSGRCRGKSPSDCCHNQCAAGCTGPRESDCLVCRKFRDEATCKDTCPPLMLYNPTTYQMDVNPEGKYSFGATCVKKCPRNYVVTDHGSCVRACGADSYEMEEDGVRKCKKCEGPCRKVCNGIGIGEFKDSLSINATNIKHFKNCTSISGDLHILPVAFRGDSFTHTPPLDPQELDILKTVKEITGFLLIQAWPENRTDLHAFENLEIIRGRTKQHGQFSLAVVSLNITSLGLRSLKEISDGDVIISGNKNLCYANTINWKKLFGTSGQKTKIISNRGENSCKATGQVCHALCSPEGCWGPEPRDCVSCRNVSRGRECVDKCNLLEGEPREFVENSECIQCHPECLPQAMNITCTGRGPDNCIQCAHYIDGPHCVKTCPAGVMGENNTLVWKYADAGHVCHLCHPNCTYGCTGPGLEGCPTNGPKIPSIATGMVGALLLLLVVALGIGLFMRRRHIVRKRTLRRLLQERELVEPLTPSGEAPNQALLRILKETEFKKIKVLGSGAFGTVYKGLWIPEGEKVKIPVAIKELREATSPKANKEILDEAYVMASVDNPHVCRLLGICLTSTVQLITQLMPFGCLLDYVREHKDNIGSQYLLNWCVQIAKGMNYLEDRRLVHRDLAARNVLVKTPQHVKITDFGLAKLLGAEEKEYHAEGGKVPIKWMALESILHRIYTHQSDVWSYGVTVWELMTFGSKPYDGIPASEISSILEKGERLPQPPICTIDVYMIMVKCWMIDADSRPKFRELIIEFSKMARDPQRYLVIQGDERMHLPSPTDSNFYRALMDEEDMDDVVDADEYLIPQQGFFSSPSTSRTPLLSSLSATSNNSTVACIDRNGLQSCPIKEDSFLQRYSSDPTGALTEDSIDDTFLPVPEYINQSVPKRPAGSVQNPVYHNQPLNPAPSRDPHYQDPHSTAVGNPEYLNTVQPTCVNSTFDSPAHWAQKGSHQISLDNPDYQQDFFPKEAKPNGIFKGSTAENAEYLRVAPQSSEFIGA

Regarding `COC(=O)[C@@H]1CC[C@H](C)[C@@H](c2ccc(C)cc2)N1C(=O)c1ccc(C=NOC[C@H]2O[C@H](c3ccccc3)C=C[C@@H]2Oc2ccc(OC)cc2)cc1`, the composite z-score in assay [1] is 0.391; in assay [5] it was -0.703; in [7] it was -0.0977; in [8], -0.0296; in [9], 0.107; in assay [10], -0.0682. Besides, the composite z-score in assay [11] was 0.198; in assay [12], -0.0428; in assay [13], -0.32; in assay [15] it was 0.3; in [16], -0.245; in assay [17] it was 0.331. In addition, the composite z-score in [18] is -0.189; in assay [19] it was 0.15; in assay [20] it was 1.24. For the same compound, the z-score in assay [2] was 0.456 (inactive); in assay [3], 0.267 (inactive); in assay [4], 0.0902 (inactive); in assay [6], -0.234 (inactive); in assay [14] it was -0.0767 (inactive).

Consider `C=CC[C@@H]1C=C[C@H](ON=C2C[C@@H](O)[C@@H](O)[C@@H]3[C@@H]4C(=O)N(CC)C(=O)[C@@H]4CC[C@@H]23)[C@@H](CO)O1`, for which the composite z-score in [1] was 0.245; in assay [5], -0.004; in [7] it was -0.0736; in [8] it was 0.107; in assay [9], -0.724; in assay [10], -0.119. In addition, the composite z-score in [11] was -0.487; in assay [12] it was -0.428; in assay [13], -0.562; in assay [15], 0.156; in assay [16] it was -0.653; in [17], -0.0239. Also, the composite z-score in [18] was -0.339; in [19], 0.106; in assay [20], 0.535. In addition, the z-score was 0.442 (inactive) in assay [2]; -0.376 (inactive) in assay [3]; 0.445 (inactive) in [4]; -0.876 (inactive) in assay [6]; -1.2 (inactive) in assay [14].

`COc1ccc(COC(=O)NN=C2C[C@@H](O)[C@@H](O)[C@@H]3[C@@H]4C(=O)N(C[C@@H]5CCCO5)C(=O)[C@@H]4CC[C@H]23)cc1`: the composite z-score in assay [1] was -0.478; in [5], 0.43; in assay [7], 0.258; in assay [8], -0.809; in assay [9], -0.398; in assay [10] it was -0.211. Moreover, the composite z-score was -0.321 in assay [11]; 1 in assay [12]; 1.26 in [13]; -0.494 in [15]; -0.797 in assay [16]; -0.211 in assay [17]. Besides, the composite z-score was -1 in assay [18], -0.746 in [19] and 0.229 in assay [20]. For the same compound, the z-score in assay [2] was -0.0944 (inactive); in assay [3], 0.247 (inactive); in [4], -0.0457 (inactive); in [6], -0.5 (inactive); in [14] it was 0.0734 (inactive).

For `CCOC(=O)[C@H](Cc1ccccc1)NC(=O)CCC1CC(OC(=O)NCc2cccc3ccccc23)CC2(CCCC(COC(=O)NCCc3ccc(Cl)cc3)O2)O1` (stereo not given in full), the composite z-score was 1.15 in assay [1]; 1.3 in assay [5]; -0.253 in assay [7]; 0.448 in assay [8]; 0.974 in assay [9]; -0.0922 in assay [10]. The composite z-score in assay [11] was 0.519; in [12], -0.217; in assay [13], -0.603; in assay [15] it was 0.718; in assay [16] it was 0.24; in assay [17], 0.104. Besides, the values for the composite z-score in [18], in [19] and in assay [20] were 0.588, 0.621 and 0.145, respectively. Moreover, the z-score in assay [2] is -0.69 (inactive); in [3] it was -0.0785 (inactive); in assay [4], -0.647 (inactive); in [6] it was -0.159 (inactive); in [14] it was -0.84 (inactive).

Consider `CC(C)CON=C1C[C@@H](O)[C@@H](O)[C@@H]2[C@@H]3C(=O)N(c4ccc(F)cc4F)C(=O)[C@@H]3CC[C@@H]12`, for which the composite z-score in assay [1] is 0.601; in [5] it was 0.956; in [7], -0.212; in assay [8], 0.344; in assay [9] it was 0.898; in assay [10], -0.026. The composite z-score was 0.622 in assay [11]; -0.153 in assay [12]; -0.462 in assay [13]; 0.585 in [15]; 0.598 in assay [16]; 0.321 in [17]. For the same compound, the composite z-score was 0.598 in assay [18], 0.289 in assay [19] and -0.287 in assay [20]. Further, the z-score was 0.0347 (inactive) in assay [2]; -0.786 (inactive) in assay [3]; -0.733 (inactive) in assay [4]; 1.24 (inactive) in assay [6]; -0.817 (inactive) in assay [14].
